# Laboratory results from PubChem BioAssay (NCI).
# Compounds without any hit were thinned out: in the full panel of roughly 83,000, 20% have a hit.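 Cell lines were cultured in 96-well plates, exposed to a single compound concentration, and assessed for percent growth 48 hours later.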 Active and inactive are the calls of the source. The calls were made as follows: active = growth percent below 10; inactive = the rest.
# Test system: SR leukemia
# Experiment: NCI-60 one-dose screen, 48 h (100 = growth as untreated, 0 = no growth, -100 = all killed)
# Conditions: 10 µM unless noted
row,Compound,growth
1,CCCCCCCCCCCCCCn1cc(C2=C(c3coc4ccc(OC)cc34)C(=O)NC2=O)c2ccccc21,111% (inactive)
2,O=c1c(-c2nc3ccccc3[nH]2)cc2ccccc2n1Cc1cn(Cc2ccccc2Cl)nn1,11.5% (inactive)
3,O=C(CSc1nc2ccccc2c(=O)n1-c1ccccc1)Nc1ccc(C(=O)/C=C/c2ccc(Cl)cc2)cc1,85.3% (inactive)
4,Cc1cccc2c(=O)c3c(sc12)c(NCCN)nc1ccccc13,-28.3% (active)
5,O=c1cc(-c2ccccc2)oc2cc(OCc3cn(Cc4ccc(F)cc4)nn3)cc(OCc3cn(Cc4ccc(F)cc4)nn3)c12,32.7% (inactive)
6,COc1cc(/C=C2\Oc3cc(OCCCN4CCCC4)ccc3C2=O)cc(OC)c1,-49.3% (active)
7,Nc1no[n+]([O-])c1-c1nnc2c(n1)-c1ccccc1C2=O,3.68% (active)
8,O=C(CN1C=NC2C(N3CCOCC3)=NC=NC21)c1ccc(Br)cc1 (centres undefined),104% (inactive)
9,NC(CCc1nc2ccccc2c(=O)[nH]1)C(=O)O (centres undefined),96.8% (inactive)
10,CN1CCN(Cc2ccc(NC(=O)c3[nH]ncc3Nc3cc(OC4CCCC4)ncn3)cc2)CC1,4.42% (active)
11,COc1ccc(C2=Nn3c(NN)nnc3SC2)cc1,75.8% (inactive)
12,COc1cc2nc(-c3cnc(N(C)C)nc3)nc(NC3CCN(Cc4ccccc4)CC3)c2cc1OC,4.28% (active)
13,CCN1C(=O)N(c2ccccc2)C2NN=c3s/c(=C4\C(=O)N(C(C)C)c5ccccc54)c(=O)n3C21 (centres undefined),14.6% (inactive)
14,CC(C)c1ccc(S(=O)(=O)NC(=O)NC2CCCC2)cc1,95.6% (inactive)
